B2AR ag – beta2AR agonists driving receptor internalization, primary screen, cell-based, FAP fluorogen, flow cytometry | Am2.2-beta2AR cells | Beta-2 adrenergic receptor (Homo sapiens), P07550 | 0.43% of 340,000 active | AID 504454, 2011 | response, % (no concentration beside the values);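 active means response above a set limit, near 3 SD of response in nonfluorescent compounds, cut at about 42% in these data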
Bfl-1 A1 inh – caspase 3/7 activation in MEF A1-2A-BIM cells, primary screen, A1 inhibitor project, cell-based, luminescence, HTS | 0.066% of 330,000 active | caspase activation, % (test concentration not listed) | Caspase-Glo 3/7 luminescence, 3 h; percent of clofoctol response, vehicle zero | AID 2462, 2010;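 active means over half of replicate activation scores above 10%, or exactly half above 10 with the replicate mean above 10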
GRK2 inh – compounds blocking aptamer binding on GRK2 – biochemical, human GRK2, bead flow cytometry, HTS, primary screen. FAM-aptamer displacement from GRK2. Beta-adrenergic receptor kinase 1 (Homo sapiens), P25098. 0.59% of 330,000 active. inhibition of aptamer binding, % at 10 µM. AID 488847, 2010;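 active means inhibition of aptamer binding above 40%, roughly 3 SD of noise, on plates passing a quality check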;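 further: median bead fluorescence of bound FAM aptamer so fluorescent compounds give negative values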
Target sequence (P25098 whole entry, looked up): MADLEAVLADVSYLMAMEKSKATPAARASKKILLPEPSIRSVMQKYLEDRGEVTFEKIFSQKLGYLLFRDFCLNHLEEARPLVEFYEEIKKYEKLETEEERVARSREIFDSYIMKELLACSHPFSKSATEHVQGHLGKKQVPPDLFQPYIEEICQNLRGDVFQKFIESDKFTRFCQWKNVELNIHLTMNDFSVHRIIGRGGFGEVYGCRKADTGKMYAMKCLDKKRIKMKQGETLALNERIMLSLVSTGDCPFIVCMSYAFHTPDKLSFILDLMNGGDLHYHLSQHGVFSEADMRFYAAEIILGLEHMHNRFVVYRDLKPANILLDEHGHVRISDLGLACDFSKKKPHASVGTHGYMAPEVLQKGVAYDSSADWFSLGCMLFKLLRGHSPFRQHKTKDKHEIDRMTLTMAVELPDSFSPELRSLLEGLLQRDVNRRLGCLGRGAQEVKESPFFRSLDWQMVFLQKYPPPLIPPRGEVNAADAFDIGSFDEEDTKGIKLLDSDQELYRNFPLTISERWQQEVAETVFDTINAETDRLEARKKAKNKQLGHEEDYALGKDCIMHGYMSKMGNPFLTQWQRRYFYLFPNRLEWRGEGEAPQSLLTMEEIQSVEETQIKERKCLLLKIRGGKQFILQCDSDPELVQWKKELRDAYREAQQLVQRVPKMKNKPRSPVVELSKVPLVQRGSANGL
NTR1 ag – agonists of human NTR1, primary screen, imaging, U2OS cells, beta-arrestin-GFP, high content; Neurotensin receptor type 1 (Homo sapiens), P30989; NTR1-U2OS beta-arrestin-GFP spot imaging, agonist mode; activation, % at 20 µM; 0.17% of 330,000 active;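 active means activation at or above 40% of the spot to cytoplasm intensity ratio, with at least 20 cells analyzed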
VLA-4 inh – inhibition in human VLA-4 binding assay, primary screen, VLA-4 allosteric modulator project, MLPCN library, flow cytometry, VLA-4 expressing cells | ligand binding flow cytometry | Integrin alpha-4 (Homo sapiens), P13612 | 0.2% of 330,000 active | AID 2557, 2010 | inhibition, % (about 7 µM as worked out from the volumes in the protocol); in the data active means inhibition above about 50%
GRK2 CP1 – GRK2 aptamer-displacing inhibitors, retest, confirmation, biochemical, cherry pick 1, bead flow cytometry; shares compounds with GRK2 inh; bead-bound GRK2, FAM-aptamer displacement; aptamer displacement, % at 10 µM; 4% of 2,000 active;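 active means aptamer displacement above 40%, near three times the noise of non-fluorescent compounds, on plates passing quality checks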;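 further: negative values mostly reflect intrinsic compound fluorescence rather than true enhancement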
Aptamer quench SP – quenches fluorescent RNA aptamer, GRK2 hit artifact | shares compounds with GRK2 inh | Carboxyfluorescein RNA aptamer on beads, flow cytometry quenching; active compounds read low | fluorescence response (% of DMSO), % at 10 µM | 2,000 tested, under 10 active;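 active means compounds that quench the bead-bound fluorescent RNA probe, cutting fluorescence to under half of the solvent control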;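 further: counterscreen run without GRK2 so only probe quenching by compound is measured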
GRK2 confirm 2 – GRK2 aptamer-displacing inhibitors, hit retest, confirmation, biochemical, cherry pick 2, bead flow cytometry | shares compounds with GRK2 inh | bead-bound GRK2, FAM-aptamer displacement | inhibition of aptamer binding, % at 10 µM | 360 tested, under 10 active;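 active means inhibition of aptamer binding above 40%, about triple the noise seen with nonglowing compounds, on plates passing quality control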;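 further: negative values mostly come from compounds that fluoresce themselves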
Aptamer quench3 – fluorescence quenching of FAM-labeled RNA aptamer, dose response, artefact control for GRK2 aptamer inhibitor project, biochemical, flow cytometry, cherry pick 2 | AID 504819, 2011 | shares compounds with GRK2 inh | change in fluorescence (kMESF span), kMESF (concentration not given with the values) | Streptavidin beads | 25 tested, under 10 active;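 active means compounds quenching the bead-bound labeled aptamer, with fluorescence dropping by more than 37 kMESF over the dose range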
FAM quench CP2 – counter-screen for GRK2 binding hits: quenchers of fluorescent RNA aptamer. carboxyfluorescein RNA aptamer beads, flow cytometry quenching; active compounds read low. 360 tested, under 10 active. fluorescence response vs DMSO, % at 10 µM. shares compounds with GRK2 inh. AID 588494;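 active means response vs DMSO under 50%, meaning signal dropped by over half, treated as fluorescence quencher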;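 further: labelled aptamer on streptavidin beads without GRK2 as a quench counter-screen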
A number is an active result; i = inactive; nt = no result given. In the library only some 1.3% were active in any assay of this set; here they are far more common.

SMILES | B2AR ag | Bfl-1 A1 inh | GRK2 inh | NTR1 ag | VLA-4 inh | GRK2 CP1 | Aptamer quench SP | others
Cc1ccc(NC(=O)CC2Oc3ccc(C)cc3NC2=O)c(C)c1 (stereo unspecified) | i | i | i | i | i | nt | nt
O=C(COc1ccccc1)Nc1ccc(S(=O)(=O)N2CCCCCC2)cc1 | i | i | i | i | i | nt | nt
Cc1ccc(CNC(=O)C2CCCC2)cc1 | i | i | i | i | i | nt | nt
O=C(O)c1cc(-c2ccc(/C=C3\NC(=O)N(c4ccccc4)C3=O)o2)ccc1Cl | i | i | 86 | i | i | i | i
Cc1ccc(C(=O)NC(C)c2ccc(-n3ccnc3)cc2)o1 (stereo unspecified) | i | i | i | i | i | nt | nt
O=C(O)c1cc(-c2ccc(/C=C3\NC(=O)N(c4ccc(Cl)cc4)C3=O)o2)ccc1Cl | i | i | 50 | i | i | i | i
Cc1nnc(SCc2c(Cl)cccc2Cl)n(N)c1=O | i | i | 61 | i | i | i | i
Cn1c(C(=O)c2ccncc2)cc2ccccc21 | i | i | i | i | i | nt | nt
O=C(NC(=S)Nc1ccc2oc(-c3ccncc3)nc2c1)c1ccccc1F | i | i | i | i | i | i | i
Cc1c(NC(=O)c2ccco2)cccc1-c1nc2cccnc2s1 | i | i | 46 | i | i | i | i
NC(=O)CSc1cn(CCNC(=O)c2cccs2)c2ccccc12 | i | i | i | i | i | nt | nt | GRK2 confirm 2=i;FAM quench CP2=i
CCn1cc(C(=O)NCC(OC)OC)c(=O)c2cc(S(=O)(=O)N3CCOCC3)ccc21 | i | i | 45 | i | i | i | i
COCCSc1nc(N)c2c3c(sc2n1)CN(C)CC3 | i | i | nt | i | i | nt | nt
N=c1c2cn[nH]c2nc(SCC(=O)c2ccc(Br)cc2)n1-c1ccc(Br)cc1 | i | i | i | i | i | nt | nt
COc1ccc(-c2csc3nc(-c4ccc(C)cc4)oc(=O)c23)cc1OC | i | i | 79 | i | i | nt | nt | GRK2 confirm 2=65;Aptamer quench3=i;FAM quench CP2=i
Cc1cccc(N2CC(C(=O)Nc3cccc(S(=O)(=O)N4CCCCC4)c3)CC2=O)c1C (stereo unspecified) | i | i | i | i | i | i | i
O=[N+]([O-])c1cccc2c(S(=O)(=O)N3CCOCC3)cccc12 | i | i | 89 | i | i | i | i
CCC(=O)NCCc1nc2cc(NC(=O)Nc3ccccc3)ccc2n1C | i | i | i | i | i | i | i
Cc1c(C(=O)Nc2ccc(F)cc2)oc2ccc(S(=O)(=O)N3CC(C)CC(C)C3)cc12 (stereo unspecified) | i | i | i | i | i | i | i
CCN(CC)C(=O)Cc1cc(C(=O)O)c2ccccc2n1 | i | i | i | i | i | i | i
Cc1c2ccccc2cc[n+]1CCCS(=O)(=O)[O-] | i | i | i | i | i | nt | nt
COc1ccc(Cl)cc1S(=O)(=O)NCc1cccs1 | i | i | 51.0 | i | i | i | i
CN(C(=O)c1cccc(NC(=O)Cc2ccc(NC(=O)C3CCN(C(=O)C4CCCCC4)CC3)cc2)c1)C1CCCC1 | i | nt | nt | nt | nt | nt | nt
COc1ccc(-c2nnc3n2N=C(C)CS3)cc1 | i | i | i | i | i | nt | nt
